# Results from PubChem BioAssay (NCATS).
# Records with an inconclusive call do not appear. Values without a mark were called inactive. Active and inactive are the calls of the source. Calls follow the shape of the dose curve; as a rule, active = well fitted inhibition curve with a large enough effect; inconclusive = small, poorly fitted or top-dose-only effect; inactive = flat fitted curve, though single readings scatter.
# Assay: qHTS for Inhibitors of Plasmodium falciparum (HB3) proliferation (AID 504318); also: nearly all actives have a fitted effect of over 60% in size;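 as to activity change, negative = inhibition: 0% = DMSO vehicle and -100% = artemisinin control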
# Conditions: P. falciparum HB3 in erythrocytes, SYBR Green DNA, 72 h; series mostly up to 7.21 µM; activity change, negative = inhibition: at the top concentration
# Text: Plasmodium falciparum is a virulent malarial parasite that kills 1-2 million people worldwide each year. Malaria not only inflicts tremendous suffering and morbidity on the human population, but has dramatically influenced the course of civilization with profound sociological and economic implications (Shah, S. 2010). Transmitted by mosquitoes, the sporozoite form of the parasite enters the blood stream to infect hepatocytes, where they become merozoites that infect red blood cells (erythrocytes). Within erythrocytes, merozoites begin a […] cycle of growth and division, after which the parasite is released to infect new red blood cells. Gametocytes, which form within erythrocytes as well, circulate in the bloodstream and are ingested by the mosquito, thereby completing the life cycle (see CDC website). To profile malarial lines for differential chemical responses and to identify inhibitors of malarial growth, an assay that measures P. falciparum growth and replication within erythrocytes was employed. This assay uses a DNA binding fluorescent dye (SYBR Green) to detect parasite DNA following cell lysis. Because mature erythrocytes lack DNA, only Plasmodium-derived DNA is detected. The P. falciparum line cp250, derived from a malarial isolate from Cambodia, (Mu, J., et al. 2010) was added to the panel of lines, Dd2, HB3, 7G8 and GB4 in this study. Laboratory of Assay Development and Screening Technology [ADST] and NIH Chemical Genomics Center [NCGC] Boston University, Chemistry Department, Center for Chemical Methodology and Library Development [CMLD-BU] NIH National Institute of Allergy and Infectious Diseases [NIAID]
# ADST Assay Protocol Summary: The 1536-well SYBR Green viability assay was based on the method of Bennett et al (2004) and described previously in 1536-well format (Yuan J., et al. 2009). For screening 3 ul culture medium was dispensed into 1536 well black clear bottom plates (Aurora Biotechnologies) using a Multidrop Combi (Thermo Fisher Scientific Inc.), 23 nL compounds in DMSO were added by a pin transfer (Cleveland, P.H. and Koutz, P.J, 2005) using a pin tool-based delivery system (Kalypsys), and 5 ul of erythrocytes infected with P. falciparum one of five lines (cp250, Dd2, HB3, 7G8 or GB4, 0.3% parasitemia, 2.5% hematocrit final concentration) were added. The plates were incubated at 37C in a humidified incubator in 5% CO2 for 72 h, and 2 ul lysis buffer (20 mM Tris HCl, 10 mM EDTA, 0.16% saponin, 1.6% triton X, 10X SYBR Green I (supplied as 10,000X final concentration by Invitrogen) was added to each well. The plates were mixed for 25 sec with gentle shaking and incubated overnight at room temperature in the dark. The following morning, fluorescence intensity at 485(14) nm excitation and 535(25) nm emission wavelengths was measured on an EnVision (Perkin Elmer) plate reader. Plate reads were normalized relative to the control inhibitor (0.29 uM artemisinin) and vehicle (DMSO) wells present on each plate and then corrected by an algorithm using vehicle-only control plates at the beginning and end of the compound plate stack. References Shah, S. (2010). The Fever: how malaria has ruled humankind for 500,000 years. New York, Sarah Crichton Books. CDC web site, http://www.cdc.gov/malaria/about/biology/index.html Mu, J., Myers, R.A., Jiang, H., Liu, S., Ricklefs, S., Waisberg, M., Chotivanich, K., Wilairatana, P., Krudsood, S., White, N.J., et Plasmodium falciparum genome-wide scans for positive selection, recombination hot spots and resistance to antimalarial drugs Nature Genetics 2010, 42, pp 268-271 Bennett TN, Paguio, M., Gligorijevic, B., Seudieu, C., Kosar, A. D., Davidson, E., and Roepe, P. D. Novel, rapid, and inexpensive cell-based quantification of antimalarial drug efficacy Antimicrobial Agents Chemother. 2004, 48(5): pp 1807-10 Yuan J, Johnson RL, Huang RL, Wichterman J, Jiang HY, Hayton K, Fidock DA, Wellems TE, Inglese J, Austin CP, Su XZ. […]
# Potency is read from the fitted curve at half-maximal effect.
SMILES,"activity change, negative = inhibition [%]",Potency
COc1cc2c(c(OC)c1)[C@H](C=Cc1ccccc1)[C@@H]([C@H](O)CO)OC2,-1.48,–
C=CC[C@](C)(Nc1ccc(OC)cc1)C(=O)OCC,3.6,–
C=CC1=C2C=C(C3CC3)N(CCN3CCOCC3)C=C2C(=O)C(C)(OC(=O)c2ccco2)C1=O (stereo not given),–,inactive
CCC12C=C(C=Cc3ccccc3)C(CC)(C1)C(c1ccccc1)CC2=O (stereo not given),-8.78,–
COc1cc(OC)c2c(c1)OC1Cc3cc(OC)c(OC)cc3C2O1 (stereo not given),-0.14,–
COC(=O)[C@@]1(Cc2ccccc2-c2ccco2)C=C[C@H](C)[C@@H](c2ccccc2)N1C(=O)C(F)(F)F,-7.8,–
COC(=O)[C@H](COC(C)(C)C)NC(=O)O[C@@H]1C(=O)c2cc(Br)ccc2O[C@H]1c1ccc2c(c1)OCO2,-6.59,–
CCCCCCC#C[C@@H]1C=C[C@H](OC(=O)OCC)[C@@H](COC(=O)OCC)O1,3.71,–
COc1ccc([C@]23Cc4ccccc4[C@H](O2)c2c(cc(-c4ccccc4)oc2=O)O3)cc1,-0.895,–
COCCN1C(=S)NC(c2cccc(F)c2)C(C(=O)OC)=C1C (stereo not given),-6.5,–
C#CCCCON=C1C[C@@H](O)[C@H](O)[C@H]2[C@@H]3C(=O)N(c4cccc(Oc5ccccc5)c4)C(=O)[C@@H]3CC[C@@H]12,-2.22,–
C[C@@H]1C(c2ccccc2)=Cc2[nH]c(=O)[nH]c2C[C@@H]1C(=O)N1CCCC1,7.24,–
COc1ccc2c(c1)[C@@]1(OCCC=C[C@@H]1C)C(=O)N2CC=C(C)CCC=C(C)C,-16.1,–
COC(=O)C1=C(C(=O)OC)[C@@H]2Nc3ccccc3[C@@]23C[C@@H](C(=O)OC)N(C(=O)NC(C)(C)C)C3=N1,10.4,–
Cc1c(O)c(=O)c2ccccc2n1C,5.88,–
COCCN1C(=O)C2=C(C1=O)C1N(C)c3ccccc3[C@@]13C[C@@H](CO)N(S(=O)(=O)c1ccc(OC)cc1)C3=N2 (stereo not given in full),-11.2,–
Cc1cc2c(nc1C)CCCCN2C[C@H](C)ON=C[C@@H](C)[C@H](OCc1ccccc1)C(C)C,-7.82,–
COc1ccc2c(c1)CO[C@H]([C@H](O)CO)[C@H]2C=CC#Cc1ccc(C(C)(C)C)cc1,-10.9,–
COC(=O)CC=C1c2ccccc2[C@@H](NC(=O)OC)[C@@H]1C,-9.05,–
COC(=O)N[C@H](CC(C)=O)c1ccc(F)cc1,0.235,–

SMILES,"activity change, negative = inhibition [%]",Potency
COc1ccc([C@]23Cc4c(ccc5ccccc45)[C@H](O2)c2c(cc(-c4ccccc4)oc2=O)O3)cc1,0.921,–
O=C1N[C@H](Cc2ccccc2)C(=O)N1Cc1cccc2ccccc12,2.82,–
C=C(CO[C@@H]1C=C[C@@H](c2ccccc2)O[C@@H]1CO)c1ccccc1,-6,–
C[C@@H]1C=CCC(=O)OC[C@H](C)C(=O)OC[C@H]2O[C@H]1C=C[C@H]2O,-4.08,–
COC(=O)CC=C1c2ccccc2[C@@H](OC)[C@@H]1C,–,inactive
OC[C@H]1O[C@H](C#Cc2ccccc2)C=C[C@H]1O,6.92,–
CCOC(=O)N1C2=NC(C(=O)OC)=C(C(=O)OC)[C@@H]3Nc4ccccc4[C@]23C[C@H]1C(=O)OC,4.09,–
CCOC(=O)C1=CN(CCC=C(C)C)C(=O)N(C(C)=O)C1c1ccccc1 (stereo not given),-10.4,–
C#CC1(O)C2C=C(OC)C(=O)C1C(c1ccccc1)C2C (stereo not given),-6.92,–
O=C1[C@@H]2[C@H]3[C@H](O)[C@H](O)CC(=NOC[C@@H](O)COCc4ccco4)[C@H]3CC[C@H]2C(=O)N1C[C@@H]1CCCO1,3.73,–
CC=CC1=CC2=CC(=O)C(C)(OC(=O)c3c(C)cc(O)cc3O)C(=O)C2=CO1 (stereo not given),8.96,–
C[C@H]1C(C(=O)N2CCCC2)=Cc2[nH]c(=O)[nH]c2C=C1c1ccccc1,4.87,–
C=C(C(C)=O)C(O)c1cccc(OC)c1 (stereo not given),-3.59,–
O=C1CCCC=C1C(O)COCc1ccccc1 (stereo not given),-0.0726,–
COc1ccc(COC(=O)NN=C2C[C@@H](O)[C@@H](O)[C@@H]3[C@H]4C(=O)N(c5ccc(F)cc5F)C(=O)[C@@H]4CC[C@H]23)cc1,2.84,–
C=CCOC(=O)N[C@H](c1cccc(OC)c1)[C@H](C)C=CCC(=O)OC,2.46,–
CCN1C(=NCc2ccco2)N[C@@H](c2ccccc2)[C@H](C(=O)OC)[C@H]1C,1.68,–
CC(C)(C)Nc1oc(-c2ccccc2)nc1-c1ccc(C(F)(F)F)cc1,-0.0744,–
COC(=O)C1=C(C(=O)OC)[C@@H]2N(C)c3ccccc3[C@@]23C[C@@H](CO)N(C(=O)NC2CCCC2)C3=N1,–,1900 nM (active)
O=C1CCC=C1C(O)c1ccc2c(c1)OCO2 (stereo not given),6.55,–
